The values below come from the supplement of paper PMC8728848.

Common to all, as to test: glycan array binding signal (z-score within array); higher = stronger binding
Common to all, as to conditions: glycan notation: IUPAC condensed, linker removed

In experiment [1] the target is Fuc(a1-2)Gal(b1-3)GalNAc(b1-3)Gal(a1-4)Gal(b1-4)Glc. The gist of the method:
(§1)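 Negative Z-scores can be read as non-binding. The Z-score is calculated within each array and then averaged across arrays of one protein sequence at different concentrations or buffers and across linkers. Arrays, 3228 in all, were curated from the Consortium for Functional Glycomics database and kept only where the protein sequence was available.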

The target in experiment [2] is Fuc(a1-2)Gal(b1-3)[Fuc(a1-4)]GlcNAc. The gist of the method: as §1
The next experiment concerns the target Fuc(a1-2)[Gal(a1-3)]Gal. In short, it runs like this:
as §1

The target of experiment [3] is Fuc(a1-3)[Gal3S(b1-4)]GlcNAc. The gist of the method:
as §1

In the next experiment the target is Gal(a1-4)Gal(b1-4)Gal. In short, it runs like this:
as §1

A further experiment deals with Gal(a1-4)Gal(b1-4)GalNAc. The gist of the method:
as §1

The next experiment addresses Gal(a1-4)GlcNAc. In short, it runs like this: as §1
Experiment [4] addresses Gal(b1-3)GalNAc(b1-3)Gal(b1-4)Glc. In short, it runs like this:
as §1

In experiment [5] the target is Gal(b1-4)GalNAc(b1-3)[Fuc(a1-2)]Gal(b1-4)GlcNAc. In short, it runs like this: as §1
Experiment [6] concerns the target GalNAc(b1-3)Gal(a1-4)Gal(b1-4)GlcNAc. In short, it runs like this:
as §1

Experiment [7] deals with GlcNAc(b1-3)[GlcNAc(b1-4)][GlcNAc(b1-6)]GlcNAc. In short, it runs like this: as §1
Experiment [8] deals with GlcNAc(b1-3)[GlcNAc(b1-6)]GlcNAc. The gist of the method:
as §1

Experiment [9] concerns the target GlcNAc(b1-4)GlcNAc(b1-4)GlcNAc(b1-4)GlcNAc(b1-4)GlcNAc. In short, it runs like this:
as §1

The target of experiment [10] is Man(a1-2)Man(a1-2)Man(a1-3)[Man(a1-2)Man(a1-6)[Man(a1-3)]Man(a1-6)]Man(b1-4)GlcNAc(b1-4)GlcNAc. In short, it runs like this: as §1
The next experiment concerns the target Man(a1-3)[Man(a1-6)]Man. In short, it runs like this: as §1
The target of experiment [11] is Neu5Ac(a2-3)Gal(b1-3)GlcNAc6S. In short, it runs like this: as §1
The target of experiment [12] is Neu5Ac(a2-8)Neu5Ac(a2-8)Neu5Ac(a2-3)[GalNAc(b1-4)]Gal(b1-4)Glc. In short, it runs like this: as §1
The target in another experiment is Fuc(a1-2)Gal(b1-4)GlcNAc. In short, it runs like this:
as §1

Experiment [13] deals with Fuc(a1-3)[Gal(b1-4)]GlcNAc(b1-4)Gal(b1-4)[Fuc(a1-3)]GlcNAc(b1-4)Gal(b1-4)[Fuc(a1-3)]GlcNAc. The gist of the method:
as §1

Experiment [14] has as its target Fuc(a1-3)[GalNAc(b1-4)]GlcNAc. The gist of the method: as §1
In experiment [15] the target is Gal(b1-4)GlcNAc(b1-3)Gal(b1-4)Glc. In short, it runs like this: as §1
The next experiment concerns the target Gal3S(b1-4)GlcNAc6S. In short, it runs like this: as §1
Another experiment has as its target Gal3S6S(b1-4)GlcNAc6S. The gist of the method:
as §1

The next experiment deals with GlcNAc(b1-3)GalNAc. The gist of the method:
as §1

A further experiment concerns the target Kdn(a2-3)Gal(b1-4)GlcNAc. In short, it runs like this: as §1
Experiment [16] deals with Man(a1-3)[Man(a1-6)]Man(a1-6)[Man(a1-2)Man(a1-3)]Man(b1-4)GlcNAc(b1-4)GlcNAc. In short, it runs like this:
as §1

The target in experiment [17] is Neu5Ac(a2-3)Gal(b1-4)GlcNAc6S. The gist of the method: as §1
Experiment [18] has as its target Neu5Ac(a2-6)Gal(b1-4)GlcNAc6S. The gist of the method:
as §1

Experiment [19] addresses Neu5Ac(a2-8)Neu5Ac(a2-8)Neu5Ac. The gist of the method:
as §1

In experiment [20] the target is Neu5Ac(a2-8)Neu5Ac(a2-8)Neu5Ac(a2-3)Gal(b1-4)Glc. In short, it runs like this: as §1
For experiment [21], the target named is Fuc(a1-2)Gal(b1-3)GalNAc(b1-3)Gal(b1-4)Glc. The gist of the method: as §1
The target of the next experiment is Fuc(a1-2)Gal(b1-4)Glc. The gist of the method: as §1
In experiment [22] the target is Fuc(a1-2)Gal(b1-4)GlcNAc(b1-3)Gal(b1-4)GlcNAc. In short, it runs like this: as §1
Another experiment has as its target Gal(a1-6)Glc. In short, it runs like this: as §1
Experiment [23] deals with Gal(b1-3)[Fuc(a1-4)]GlcNAc(b1-3)Gal(b1-4)GlcNAc. In short, it runs like this:
as §1

The target in experiment [24] is Gal(b1-3)[Neu5Ac(a2-6)]GlcNAc. The gist of the method:
as §1

Experiment [25] concerns the target Gal(b1-3)[Neu5Ac(a2-6)]GlcNAc(a1-4)Gal(b1-4)Glc. The gist of the method: as §1
For another experiment, the target named is GalNAc(b1-4)GlcNAc. In short, it runs like this:
as §1

Another experiment has as its target GlcA(b1-6)Gal. In short, it runs like this:
as §1

For a further experiment, the target named is GlcNAc(b1-3)Gal. In short, it runs like this: as §1
The target in experiment [26] is GlcNAc(b1-4)GlcNAc(b1-4)GlcNAc. The gist of the method: as §1
In experiment [27] the target is Man(a1-2)Man(a1-2)Man(a1-3)Man. The gist of the method:
as §1

Experiment [28] concerns the target Man(a1-3)[Man(a1-6)]Man(b1-4)GlcNAc(b1-4)GlcNAc. The gist of the method:
as §1

The next experiment has as its target Man(b1-4)GlcNAc. The gist of the method:
as §1

Experiment [29] deals with Fuc(a1-2)Gal(b1-3)GalNAc(b1-4)[Neu5Ac(a2-3)]Gal(b1-4)Glc. In short, it runs like this: as §1
The target in experiment [30] is Fuc(a1-2)Gal(b1-4)[Fuc(a1-3)]GalNAc(b1-3)Gal(b1-4)[Fuc(a1-3)]GlcNAc. The gist of the method:
as §1

Experiment [31] has as its target Fuc(a1-2)Gal(b1-4)[Fuc(a1-3)]GalNAc(b1-3)Gal(b1-4)[Fuc(a1-3)]GlcNAc(b1-3)Gal(b1-4)[Fuc(a1-3)]GalNAc. In short, it runs like this:
as §1

Experiment [32] concerns the target Fuc(a1-2)Gal(b1-4)[Fuc(a1-3)]GlcNAc. In short, it runs like this:
as §1

The target in experiment [33] is Fuc(a1-2)[Gal(a1-3)]Gal(b1-4)Glc. The gist of the method: as §1
The target in experiment [34] is Gal(b1-3)GalNAc(b1-4)Gal(b1-4)Glc. In short, it runs like this: as §1
In experiment [35] the target is Gal(b1-3)GalNAc(b1-4)[Neu5Ac(a2-3)]Gal(b1-4)Glc. In short, it runs like this:
as §1

The target of the next experiment is Gal4S(b1-4)GlcNAc. The gist of the method:
as §1

For another experiment, the target named is Gal6S(b1-4)GlcNAc. The gist of the method: as §1
Experiment [36] addresses GlcNAc(b1-4)[GlcNAc(b1-6)]GalNAc. In short, it runs like this: as §1
The target in another experiment is Neu5Ac(a2-3)Gal. In short, it runs like this:
as §1

The target in experiment [37] is Neu5Ac(a2-3)Gal(b1-3)[Fuc(a1-4)]GlcNAc. The gist of the method:
as §1

In experiment [38] the target is Neu5Ac(a2-3)Gal(b1-4)GlcNAc. In short, it runs like this: as §1
In experiment [39] the target is Neu5Ac(a2-3)Gal6S(b1-4)[Fuc(a1-3)]GlcNAc. In short, it runs like this: as §1

Many of the other results were omitted from the sample, so the strongest signals are more common in it than they were.

B1: RNase 1 (Homo sapiens) (protein)
chain: KESRAKKFQRQHMDSDSSPSSSSTYCNQMMRRRNMTQGRCKPVNTFVHEPLVDVQNVCFQEKVTCKNGQGNCYKSNSSMHITDCRLTNGSRYPNCAYRTSPKERHIIVACEGSPYVPVHFDASVEDST
On to B1, for which the “glycan array binding signal (z-score)” value is 1.93 in experiment [1]; -0.174 in [2]; -0.14 with Fuc(a1-2)[Gal(a1-3)]Gal; -0.168 in experiment [3]; 7.93 in the experiment with Gal(a1-4)Gal(b1-4)Gal; 8.87 with Gal(a1-4)Gal(b1-4)GalNAc. Also, the “glycan array binding signal (z-score)” value is -0.225 with Gal(a1-4)GlcNAc; 0.641 in [4]; -0.218 in experiment [5]; 0.455 in experiment [6]; -0.069 in experiment [7]; -0.116 in [8]. In addition, the “glycan array binding signal (z-score)” value is -0.028 in experiment [9]; -0.153 in [10]; -0.147 in the experiment with Man(a1-3)[Man(a1-6)]Man; -0.204 in [11]; -0.187 in [12].

B2: CLEC7A (Homo sapiens), Q9BXN2 (protein)
chain: MEYHPDLENLDEDGYTQLHFDSQSNTRIAVVSEKGSCAASPPWRLIAVILGILCLVILVIAVVLGTMAIWRSNSGSNTLENGYFLSRNKENHSQPTQSSLEDSVTPTKAVKTTGVLSSPCPPNWIIYEKSCYLFSMSLNSWDGSKRQCWQLGSNLLKIDSSNELGFIVKQVSSQPDNSFWIGLSRPQTEVPWLWEDGSTFSSNLFQIRTTATQENPSPNCVWIHVSVIYDQLCSVPSYSICEKKFSM
As to B2, the “glycan array binding signal (z-score)” value in experiment [1] is 0.301; with Fuc(a1-2)Gal(b1-4)GlcNAc, -0.842; in experiment [13], 0.278; in [14], -0.149; in experiment [15], 0.542; with Gal3S(b1-4)GlcNAc6S, 1.21. For the same molecule, the “glycan array binding signal (z-score)” value with Gal3S6S(b1-4)GlcNAc6S is 5.19; in [6], 0.773; with GlcNAc(b1-3)GalNAc it was 3.29; in [9], -0.613; in the experiment with Kdn(a2-3)Gal(b1-4)GlcNAc, 0.64; in experiment [16], 0.549. In addition, the “glycan array binding signal (z-score)” value in experiment [17] is -0.22; in experiment [18], 0.583; in experiment [19], 4.19; in experiment [20], 1.53.

B3: TbCVNHOb (Tuber borchii) (protein)
chain: GSHIGPYMSFYASSEDVRTIEEGGRTWLVGRARRADGSWQDIKLDLDNIIGNRDGHLTWGEQNFTQSASDIRFNFEGGSNVPVLRAKLRNAAGGEQESDLNLGERLTNNNGDLVFN
For the molecule B3, the “glycan array binding signal (z-score)” value was 2.01 in experiment [1]; 4.24 in experiment [21]; 0.347 with Fuc(a1-2)Gal(b1-4)Glc; -0.268 in experiment [22]; -0.469 in experiment [3]; 4.24 with Gal(a1-4)Gal(b1-4)Gal. Besides, the “glycan array binding signal (z-score)” value is 0.38 in the experiment with Gal(a1-6)Glc; -0.231 in [23]; -0.484 in experiment [24]; 4.83 in experiment [25]; -0.367 in [5]; -0.366 in the experiment with GalNAc(b1-4)GlcNAc. The “glycan array binding signal (z-score)” value is -0.483 with GlcA(b1-6)Gal; -0.16 with GlcNAc(b1-3)Gal; -0.077 in [7]; -0.364 in [26]; 5.4 in experiment [27]; -0.449 in experiment [10]. For the same molecule, the “glycan array binding signal (z-score)” value in [28] is -0.197; with Man(b1-4)GlcNAc, 0.106; in experiment [11], -0.045.

B4: DC SIGN CRD (Homo sapiens), Q9NNX6 (protein)
chain: QPCPWEWTFFQGNCYFMSNSQRNWHDSITACKEVGAQLVVIKSAEEQNFLQLQSSRSNRFTWMGLSDLNQEGTWQWVDGSPLLPSFKQYWNRGEPNNVGEEDCAEFSGNGWNDDKCNLAKFWICKKSAWSHPQFEK
Take B4: the “glycan array binding signal (z-score)” value in experiment [1] is -0.37; in [29], -0.377; in experiment [30] it was 5.67; in experiment [31], 3.54; in [32] it was 4.18; in experiment [33], -0.339. Moreover, the “glycan array binding signal (z-score)” value is 5.8 in experiment [13]; -0.385 in [34]; -0.363 in [35]; -0.361 with Gal4S(b1-4)GlcNAc; -0.39 with Gal6S(b1-4)GlcNAc; -0.392 in the experiment with GlcA(b1-6)Gal. Further, the “glycan array binding signal (z-score)” value in [36] is -0.371; in [10], 2.91; in the experiment with Neu5Ac(a2-3)Gal, -0.339; in experiment [37], -0.076; in experiment [38], -0.387; in experiment [39], -0.394.
